According to PubChem BioAssay (NCATS):
Several values for one entry are separate records, joined by “and”; a condition that tells them apart may be missing. Equal values may be shown once. Results filed as inconclusive are left out. Activity calls are given as the source filed them. Unless noted, the call rests on the fitted dose curve; in most records, active means well fitted curve in the direction sought with a large enough effect; inconclusive means small, poorly fitted or top-dose-only effect, or another doubt; inactive means no such curve, though single readings can be large; an effect the other way counts as inactive or inconclusive.

Assays:
[1] = Cell Viability - BJ (AID 421; calls by dose curve;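 further: potency means the concentration at half of the fitted maximal effect; cells exposed to compound for 40 hours at 37 °C before readout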); conditions: BJ fibroblast viability, qHTS
Method in brief: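 Cytotoxicity in human BJ foreskin fibroblasts is scored as loss of cellular ATP after a 40-hour exposure, measured by luciferase luminescence. Controls are DMSO and 100 uM tamoxifen.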

[2] = Cell Viability - Jurkat (AID 426;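 active means dose-dependent loss of cell ATP signal giving a full or clear fitted curve, ranked by lower potency value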;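 further: potency means the concentration at half of the fitted maximal effect; cells exposed to compound for 40 hours at 37 °C before ATP read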); conditions: qHTS
Method in brief: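 Cytotoxicity taken as drop in cellular ATP (CellTiter-Glo luminescence, 20 min room temperature) after 40 hr, 37C treatment of 5000 Jurkat Clone E6-1 cells per well; concentration-response fitted with Hill equation for AC50.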

[3] = Cell Viability - Hek293 (AID 427;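 active means compounds whose dose-response curve shows a full or clear partial loss of cell viability, called from curve shape rather than a numeric limit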;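 further: potency means the concentration at half of the fitted maximal effect; cells exposed to compound for 40 hours at 37 °C before reading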); conditions: qHTS
Method in brief: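 qHTS, human embryonic kidney (adenovirus-transformed) cells; 40 hr cpd, 37 °C; CellTiter-Glo ATP luminescence. Norm: DMSO = 0, 100 uM tamoxifen = 100% inhibition. Hill-fit AC50.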

[4] = Cell Viability - HepG2 (AID 433; calls by dose curve;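 further: potency means the concentration at half of the fitted maximal effect; potency for ATP loss meaning cytotoxicity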); conditions: qHTS
Method in brief: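 Cytotoxicity is scored as loss of intracellular ATP in HepG2 cells exposed to compounds for 40 h. Concentration-response curves, normalized to DMSO and 100 uM tamoxifen, give AC50 values.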

[5] = Cell Viability - MRC5 (AID 434; calls by dose curve;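 further: potency means the concentration at half of the fitted maximal effect; cells exposed to compound for 40 hours at 37 °C; potency reflects cytotoxicity seen as loss of intracellular ATP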); conditions: MRC5 lung fibroblast viability, qHTS
Method in brief: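 ATP luminescence read-out (CellTiter-Glo, 20 min RT) after 40 hr, 37 °C compound exposure of 1500 MRC5 cells/well. Data normalized to DMSO (basal) and 100 uM tamoxifen (100% inhibition); AC50 from standard Hill equation.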

[6] = Cell Viability - SK-N-SH (AID 435; calls by dose curve; further: potency means the concentration at half of the fitted maximal effect); conditions: SK-N-SH neuroblastoma cell viability qHTS
Method in brief: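 Cells seeded at 1500 per well and incubated 5 hr at 37 °C. Compound added, then 40 hr at 37 °C. CellTiter-Glo added, 20 min at room temperature, luminescence read.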

[7] = target: Mitogen-activated protein kinase 10 (Mus musculus) (UniProt Q61831); test: JNK3 AlphaScreen Assay (AID 530; active means well fitted curve in either direction with a large enough effect, not every such curve was filed as active;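 further: kinase came from lysate of stimulated human HepG2 cells; signal reports phosphorylation of biotinylated GST-cJun 1-79 at Ser73 with 10 µM ATP; on the % scale 0 is the no-effect control and ±100 the full control effect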); conditions: JNK3 lysate, c-Jun phosphorylation; series mostly up to 57.1 µM
Method in brief: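 Activity was read by AlphaScreen after JNK3-containing HepG2 lysate (cytokine pre-activated) phosphorylated biotinylated GST-cJun with 10 uM ATP at room temperature. Phospho-Ser73 cJun antibody with Protein-A acceptor beads provided detection.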

[8] = Cell Viability - N2a (AID 540); conditions: N2a mouse neuroblastoma cell viability; activity change, negative = cytotoxicity: at 92.2 µM (top of the series);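 further: plate controls were DMSO alone for no effect and tamoxifen control for full effect; nearly all actives have a fitted effect of over 45% in size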
Method in brief: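 CellTiter-Glo ATP luminescence, read 20 min after reagent at room temperature, reported viability following 40 h compound treatment at 37 °C. N2a mouse neuroblastoma cells seeded 1500/well; Hill equation gave AC50.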

[9] = Cell Viability - NIH 3T3 (AID 541); conditions: NIH 3T3 cell viability, qHTS; activity change, negative = cytotoxicity: at 92.2 µM (top of the series); further: nearly all actives have a fitted effect of over 25% in size; further: potency means the concentration at half of the fitted maximal effect;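 on activity change, negative = cytotoxicity: plate controls were DMSO alone for no effect and tamoxifen positive control for full effect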
Method in brief: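 Intracellular ATP (CellTiter-Glo luminescence, 20 min at room temperature) measured after 40 hr compound exposure at 37 °C of 1000 NIH 3T3 mouse fibroblasts/well in complete medium; AC50 derived by Hill-equation modelling of qHTS concentration-response curves.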

[10] = Cell Viability - HUV-EC-C (AID 542); conditions: HUV-EC-C endothelial cell viability, qHTS; series mostly up to 92.2 µM; further: on the % scale 0 is the no-effect control and ±100 the full control effect; nearly all actives have a fitted effect of over 35% in size
Method in brief: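 CellTiter-Glo luminescence measured ATP loss in HUV-EC-C cells (1000/well) after 40 hr compound exposure at 37 °C, in complete culture medium. Concentration-response data were Hill-fitted to give AC50.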

[11] = Cell Viability - H-4-II-E (AID 543); conditions: H-4-II-E rat hepatoma viability; series mostly up to 92.2 µM; further: on the % scale 0 is the no-effect control and ±100 the full control effect; nearly all actives have a fitted effect of over 35% in size
Method in brief: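 CellTiter-Glo luminescence (intracellular ATP) measured after 40 h compound exposure at 37 °C in H-4-II-E rat hepatoma cells seeded at 1500/well. Values are AC50s fitted with the standard Hill equation.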

[12] = Cell Viability - SH-SY5Y (AID 544); conditions: SH-SY5Y neuroblastoma cell viability; series mostly up to 92.2 µM; further: nearly all actives have a fitted effect of over 55% in size; further: potency means the concentration at half of the fitted maximal effect
Method in brief: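 Cytotoxicity measured via ATP-dependent luciferase luminescence (CellTiter-Glo) following 40 h, 37 °C exposure of 1500 SH-SY5Y cells per well. Concentration-response data were fitted with the standard Hill equation to give AC50.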

[13] = Cell Viability - Renal Proximal Tubule (AID 545); conditions: renal proximal tubule cells viability, primary cells of rat origin; series mostly up to 91.7 µM;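 further: 0% = DMSO only and -100% = 100 µM tamoxifen; nearly all actives have a fitted effect of over 40% in size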
Method in brief: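 Cytotoxicity is scored as a concentration-dependent drop in cellular ATP in primary rat renal proximal tubule cells exposed for 40 hr. AC50 derives from Hill modelling.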

[14] = AP1 Signaling Pathway (AID 357; active means well fitted curve in either direction with a large enough effect, not every such curve was filed as active;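 further: ME-180 reporter cells stimulated with EGF at its EC50 level; on the % scale 0 is the no-effect control and ±100 the full control effect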); conditions: ME-180 AP-1-bla reporter, EGF-induced, beta-lactamase ratio, 5 h
Method in brief: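 First, ME-180 AP-1-bla cells were cultured overnight at 37 °C in low-serum Opti-MEM. Next, titrated compounds with EC50 EGF were incubated 5 hours. Finally, CCF4 was added for 2.5 hours and the 460/530 nm ratio recorded.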

[15] = NFAT Signaling Pathway (AID 444; active means well fitted curve in either direction with a large enough effect, not every such curve was filed as active;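 further: carbachol stimulus at about its EC50 of 1 µM final; on the % scale 0 is the no-effect control and ±100 the full control effect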); conditions: Jurkat NFAT-bla M1, carbachol, beta-lactamase ratio, 5 h
Method in brief: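 Jurkat cells with NFAT-driven β-lactamase reporter and co-expressed M1 receptor, stimulated with carbachol (final 1 uM, ~EC50), compound titration, 5 h at 37 °C. CCF4 loaded 1 h at RT; 460/530 nm ratio gave %activity and AC50.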

[16] = Stat Signaling Pathway (AID 446; active means well fitted curve in either direction with a large enough effect, not every such curve was filed as active;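 further: ME-180 cervical cancer cells given 40 pM IL-6 alongside compound; SIE-controlled beta-lactamase reporter measured as 460/530 nm FRET emission ratio; on the % scale 0 is the no-effect control and ±100 the full control effect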); conditions: ME-180 (cervical carcinoma) SIE beta-lactamase reporter, IL-6 stimulated, 5 h
Method in brief: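 Emission at 460 and 530 nm (excitation 405 nm) reports SIE-controlled beta-lactamase in ME-180 cells. Cells received compound with 40 pM IL-6 for 5 hrs at 37 C; data scaled between 300 pM IL-6 and 125 nM JAK-inhibitor controls.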

[17] = target: Glucocorticoid receptor (Homo sapiens) (UniProt P04150); test: GR-GFP Redistribution (AID 450;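 active means compounds whose dose series gives a full or clear partial fitted curve of increased nuclear translocation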; further: potency means the concentration at half of the fitted maximal effect); conditions: U2OS GR-GFP nuclear translocation, laser cytometry, 2 h
Glucocorticoid receptor (Homo sapiens), sequence (P04150 whole entry, looked up, the tested form may be a part): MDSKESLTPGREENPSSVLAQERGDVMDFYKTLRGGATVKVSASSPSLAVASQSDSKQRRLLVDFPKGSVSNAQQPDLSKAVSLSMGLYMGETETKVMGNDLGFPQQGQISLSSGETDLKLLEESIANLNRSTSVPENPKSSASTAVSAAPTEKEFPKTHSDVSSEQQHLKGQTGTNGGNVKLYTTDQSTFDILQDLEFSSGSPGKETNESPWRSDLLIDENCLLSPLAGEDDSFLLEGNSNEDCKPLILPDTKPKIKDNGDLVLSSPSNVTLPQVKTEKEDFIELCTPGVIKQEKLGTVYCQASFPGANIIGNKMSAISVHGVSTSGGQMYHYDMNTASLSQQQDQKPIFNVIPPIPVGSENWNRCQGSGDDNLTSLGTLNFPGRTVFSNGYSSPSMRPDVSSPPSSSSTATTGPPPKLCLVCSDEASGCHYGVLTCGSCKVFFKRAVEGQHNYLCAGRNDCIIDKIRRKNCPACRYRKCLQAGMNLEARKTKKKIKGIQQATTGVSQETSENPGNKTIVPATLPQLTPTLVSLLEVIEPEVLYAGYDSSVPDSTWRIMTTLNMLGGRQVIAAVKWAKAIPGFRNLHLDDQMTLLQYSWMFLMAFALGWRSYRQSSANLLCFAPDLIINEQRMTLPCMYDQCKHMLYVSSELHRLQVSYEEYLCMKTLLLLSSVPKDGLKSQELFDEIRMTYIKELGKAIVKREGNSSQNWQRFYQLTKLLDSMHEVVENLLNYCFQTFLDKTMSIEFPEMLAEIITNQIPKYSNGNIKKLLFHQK

[18] = target: Glucocorticoid receptor (Homo sapiens) (UniProt P04150); test: GR-EFC Redistribution (AID 451; calls by dose curve; further: potency means the concentration at half of the fitted maximal effect); conditions: CHO-K1 GR-EFC translocation, beta-gal luminescence, 2 h
Method in brief: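 CHO-K1 cells expressing nuclear EA and GR-ED fragments of b-gal; compounds titrated up to 46 uM final, 2 h at 37 C. GR nuclear translocation read as complemented b-gal luminescence after 1 h RT detection.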

CCCCCCCCCCCCOS(=O)(=O)O
inactive: Potency [1] > 92 µM | Potency [2] > 92 µM | Potency [3] > 92 µM | Potency [4] > 92 µM | Potency [5] > 92 µM | Potency [6] > 92 µM | Potency [7] | activity change, negative = cytotoxicity [8] -3.87% and -0.403% | Potency [9] | Potency [10] | Potency [11] | Potency [12] | Potency [13]

O=C1O[C@H]([C@@H](O)CO)C(O)=C1O
inactive: Potency [1] > 92 µM | Potency [2] > 92 µM | Potency [3] > 92 µM | Potency [4] > 92 µM | Potency [5] > 92 µM | Potency [6] > 92 µM | Potency [7] | activity change, negative = cytotoxicity [8] 3.88% | Potency [9] | Potency [10] | Potency [11] | Potency [12] | Potency [13]

CCCCCCCCCCCCCCCC(=O)NCCO
inactive: activity change, negative = inhibition ([14]; at 38 µM (top of the series)) 11.1% | activity change, negative = inhibition ([15]; at 38 µM (top of the series)) 9.44% | activity, negative = inhibition ([16]; at 38 µM (top of the series)) -2.15% | Potency [7]

CCCc1c(OCCCCc2nn[nH]n2)ccc(C(C)=O)c1O
inactive: activity change, negative = inhibition ([14]; at 17.2 µM (top of the series)) -20.5% | activity, negative = inhibition ([16]; at 17.2 µM (top of the series)) -12.8% | Potency [17] > 20.6 µM

CC1(C)[C@@H]2CC[C@@]1(C)C(=O)C2
inactive: Potency [1] > 92 µM | Potency [2] > 92 µM | Potency [3] > 92 µM | Potency [4] > 92 µM | Potency [5] > 92 µM | Potency [6] > 92 µM | Potency [7] | activity change, negative = cytotoxicity [8] 2.78% | Potency [9] | Potency [10] | Potency [11] | Potency [12] | Potency [13]

NCCNCCNCCN
inactive: Potency [1] > 92 µM | Potency [2] > 92 µM | Potency [3] > 92 µM | Potency [4] > 92 µM | Potency [5] > 92 µM | Potency [6] > 92 µM | Potency [7] | activity change, negative = cytotoxicity [8] -20% | Potency [9] | Potency [10] | Potency [11] | Potency [12] | Potency [13]

Cc1ncc([N+](=O)[O-])n1CC(O)CCl (centres undefined)
inactive: activity change, negative = inhibition ([14]; at 17.2 µM (top of the series)) 0.517% | activity change, negative = inhibition ([15]; at 17.2 µM (top of the series)) -27.2% | activity, negative = inhibition ([16]; at 17.2 µM (top of the series)) 0.729% | Potency [17] > 20.6 µM

NC(=O)c1ncn([C@@H]2O[C@H](CO)[C@@H](O)[C@H]2O)n1
active: Potency [9] 25.1 µM | Potency [12] 31.6 µM
inactive: Potency [1] > 92 µM | Potency [2] > 92 µM | Potency [4] > 92 µM | Potency [5] > 92 µM | Potency [6] > 92 µM | Potency [7] | Potency [10] | Potency [13]

CSc1ccc2c(c1)N(CCC1CCCCN1C)c1ccccc1S2 (centres undefined)
active: activity change, negative = inhibition ([15]; at 17.2 µM (top of the series)) -83%

O=C1c2c(O)cccc2Cc2cccc(O)c21
inactive: Potency [1] > 92 µM | Potency [2] > 92 µM | Potency [3] > 92 µM | Potency [4] > 92 µM | Potency [5] > 92 µM | Potency [6] > 92 µM | Potency [7] | Potency [10] | Potency [11] | Potency [12] | Potency [13]

COc1ccccc1O
inactive: Potency [1] > 92 µM | Potency [2] > 92 µM | Potency [3] > 92 µM | Potency [4] > 92 µM | Potency [5] > 92 µM | Potency [6] > 92 µM | Potency [7] | activity change, negative = cytotoxicity [8] 1.24% and 7.3% and 7.13% | Potency [9] | Potency [10] | Potency [11] | Potency [12] | Potency [13]

CN(C)CCCN1c2ccccc2Sc2ccc(Cl)cc21
inactive: activity, negative = inhibition ([16]; at 17.2 µM (top of the series)) -1.56% and 4.13% | activity, negative = inhibition ([16]; at 38 µM (top of the series)) -20.2% | Potency [17] > 20.6 µM | Potency [18] > 46 µM and > 20.6 µM | Potency [7]
active: activity change, negative = inhibition ([15]; at 17.2 µM (top of the series)) -73.6%

CNCCC(Oc1ccc(C(F)(F)F)cc1)c1ccccc1 (centres undefined)
inactive: activity change, negative = inhibition ([14]; at 17.2 µM (top of the series)) 21.9% | activity, negative = inhibition ([16]; at 17.2 µM (top of the series)) 4.05%

NCCNCCNCCNCCN
inactive: Potency [1] > 92 µM | Potency [2] > 92 µM | Potency [3] > 92 µM | Potency [4] > 92 µM | Potency [5] > 92 µM | Potency [6] > 92 µM | Potency [7] | activity change, negative = cytotoxicity [8] -2.82% | Potency [9] | Potency [10] | Potency [11] | Potency [12] | Potency [13]
